Measurements from ChEMBL document CHEMBL4513149, “CO-ADD screening of MMV (CH) - MMV compounds” (2021).
Potency and affinity values are given separately.

Experiments:
Klebsiella pneumoniae = details: Concentration 20 uM; ASSAY_TEST Inhibition of Bacterial Growth; detection method Absorption (OD600); MEDIA CAMHB; plate type 384well; NBS; CORNING #3640; time 18 hr
Candida albicans = details: 20 µM
Cryptococcus neoformans = details: Concentration 20 uM; ASSAY_TEST Inhibition of Fungal Growth; detection method Resazurin; Absorption (OD600-OD570); plate type 384well; NBS; CORNING #3640

SMILES: CC(C)(CN)c1nc(-c2ccc(Cl)c(O)c2)c(-c2ccnc(N)n2)[nH]1.O=C(O)C(F)(F)F.O=C(O)C(F)(F)F
- Inhibition (Klebsiella pneumoniae): 15.34%
- Inhibition (Candida albicans): 2.09%
- Inhibition (Cryptococcus neoformans): -6.49%

SMILES: COc1ccc2nc(C)cc(OCC(=O)NCc3ccccc3)c2c1
- Inhibition (Klebsiella pneumoniae): 19.56%
- Inhibition (Candida albicans): 2.81%
- Inhibition (Cryptococcus neoformans): -4.71%

SMILES: Cc1cc(C(=O)Nc2ccc(-c3ccccc3)cc2)no1
- Inhibition (Klebsiella pneumoniae): 16.31%
- Inhibition (Candida albicans): 4.46%
- Inhibition (Cryptococcus neoformans): -3.33%

SMILES: CC(=O)O.CC(=O)O.Nc1ncnc2c1ncn2[C@@H]1O[C@H](COS(=O)(=O)NC(=O)c2ccccc2O)[C@@H](O)[C@H]1O
- Inhibition (Klebsiella pneumoniae): 14.67%
- Inhibition (Candida albicans): 1.66%
- Inhibition (Cryptococcus neoformans): -8.69%

SMILES: COc1cc(CN2CCC3(C=Cc4ccccc43)CC2)cc2c1OCO2
- Inhibition (Klebsiella pneumoniae): -1.15%
- Inhibition (Candida albicans): -0.19%
- Inhibition (Cryptococcus neoformans): -8.59%

SMILES: Cc1ccccc1C(=O)N1N=C(Nc2ccccc2)SC1(C)C
- Inhibition (Klebsiella pneumoniae): 6.87%
- Inhibition (Candida albicans): 4%
- Inhibition (Cryptococcus neoformans): -7.29%

SMILES: COc1cccc(OCC(=O)c2ccc(Br)cc2)c1
- Inhibition (Klebsiella pneumoniae): -4.37%
- Inhibition (Candida albicans): 4.44%
- Inhibition (Cryptococcus neoformans): -12.88%

SMILES: O=C(CN1CCOCC1)Nc1ccc2ncnc(Nc3ccc(OCc4cccc(F)c4)c(Cl)c3)c2c1
- Inhibition (Klebsiella pneumoniae): 11.31%
- Inhibition (Candida albicans): 5.94%
- Inhibition (Cryptococcus neoformans): -1.06%

SMILES: Cc1cnc(N2CCN[C@@H](Cc3ccccc3)C2)nc1Oc1ccc(-n2ccnc2)cc1.Cl
- Inhibition (Klebsiella pneumoniae): 8.14%
- Inhibition (Candida albicans): 2.69%
- Inhibition (Cryptococcus neoformans): -5.74%

SMILES: CCC(C)NC(=O)c1ccc(NC(=O)C2(c3ccccc3)CCCC2)cc1 (stereo not drawn)
- Inhibition (Klebsiella pneumoniae): 1.96%
- Inhibition (Candida albicans): 3.52%
- Inhibition (Cryptococcus neoformans): 9.11%

SMILES: CC1COC2(CCN(c3nc(=O)c4cc(C(F)(F)F)cc([N+](=O)[O-])c4s3)CC2)O1 (stereo not drawn)
- Inhibition (Klebsiella pneumoniae): 8.31%
- Inhibition (Candida albicans): 2.39%
- Inhibition (Cryptococcus neoformans): -12.38%
